The test addresses E3 ubiquitin-protein ligase XIAP (Homo sapiens) (UniProt P98170). The test is described as follows: small molecules binding XIAP protein – biophysical, small-molecule microarray, fluorescence 635 nm, primary screen (AID 1181).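 Also: score merges 667 nm emission and signal to noise over triplicate slides.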 The settings on record: higher = more signal.
Chain of E3 ubiquitin-protein ligase XIAP (Homo sapiens) (P98170 whole entry, looked up): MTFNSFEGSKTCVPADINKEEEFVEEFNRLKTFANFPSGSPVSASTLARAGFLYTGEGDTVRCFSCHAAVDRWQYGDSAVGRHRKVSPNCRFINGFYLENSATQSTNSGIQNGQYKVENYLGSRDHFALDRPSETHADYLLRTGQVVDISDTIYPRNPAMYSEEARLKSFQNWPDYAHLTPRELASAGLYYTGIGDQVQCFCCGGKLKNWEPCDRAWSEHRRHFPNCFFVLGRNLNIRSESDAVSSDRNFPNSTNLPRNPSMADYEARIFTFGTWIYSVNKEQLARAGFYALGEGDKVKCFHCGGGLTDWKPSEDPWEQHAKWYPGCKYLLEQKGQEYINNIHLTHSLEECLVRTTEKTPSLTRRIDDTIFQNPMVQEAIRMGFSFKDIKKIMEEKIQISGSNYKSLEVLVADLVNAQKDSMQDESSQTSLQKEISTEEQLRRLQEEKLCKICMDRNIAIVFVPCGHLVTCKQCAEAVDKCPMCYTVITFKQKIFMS
The compound `COC(=O)[C@@]1(Cc2ccc(OC)cc2)[C@H]2c3cc(C(=O)N(C)C)n(C[C@H](O)CO)c3C[C@H]2CN1C(=O)c1ccccc1` displayed a composite z-score of 0.441. In the case of `Cn1cccc1C(O)C1C=CC2C(=O)NC(=O)C2N1Nc1ccc(Cl)cc1Cl` (stereo unspecified) it was 0.315; in that of `COc1ccc([Si](C)(C)[C@@H]2[C@@H](CC(=O)N(CCO)Cc3ccccc3)O[C@]3(C(=O)N(Cc4cccc(N5C(=O)c6cccc7cccc5c67)c4)c4ccccc43)[C@H]2C)cc1`, -0.124; in that of `Cc1ccc(S[C@]2(C(=O)NCC(F)(F)F)CC(=O)N(Cc3ccccc3C(F)(F)F)[C@@H]2c2ccc(CO)cc2I)cc1`, 0.531.

Consider `CCOc1cc(C(O)C2C=CC3C(=O)N(c4ccccc4)C(=O)C3N2Nc2ccc(C#N)cc2)ccc1O` (stereo unspecified), for which the composite z-score was -0.0438.

For `COCCOC(=O)N1C(=O)[C@@]2(c3ccccc31)[C@H](C(=O)N1CCN(c3ncccn3)CC1)[C@H]1C(=O)O[C@H](c3ccccc3)[C@H](c3ccccc3)N1[C@@H]2c1ccc(O)cc1`, the composite z-score was -0.222. For the compound `CCCC[C@@H]1C[C@H]1[C@@H](NC(=O)c1cccs1)c1ccc(C(F)(F)F)cc1`, the composite z-score was determined as 0.0408.

Turning to `COC(=O)c1ccc([C@H](NC(=O)c2ccco2)[C@]2(C)C[C@H]2C2CCCCC2)cc1`, the composite z-score is -0.0668. In the case of `O[C@@H](Cc1ccccc1)[C@@H](/C=C/C1CC1)N(CC#Cc1ccccc1)Cc1cccc(Cl)c1` it was -0.0931; in that of `N#Cc1ccc(C(O)C2C=CC3C(=O)N(c4ccccc4)C(=O)C3N2Nc2ccccc2)cc1` (stereo unspecified), 0.0537; in that of `CC(C)N1C(=O)c2ccccc2[C@@H](C(=O)NC2CC2)[C@@H]1c1ccc(CO)cc1`, 0.163. The compound `COC(=O)c1nc2oc1CC[C@@H](CO)NC(=O)N(C)Cc1cnnn1C[C@H](Cc1ccccc1)NC2=O` registered a composite z-score of -0.148.

For `C=CCNC(=O)[C@@H]1[C@H]2C(=O)O[C@H](c3ccccc3)[C@H](c3ccccc3)N2[C@H](c2ccc(O)cc2)[C@@]12C(=O)N(C(=O)OCCOC)c1ccc(C#CC3(O)CCCCCC3)cc12`, the composite z-score was -0.391.

Turning to `O=C1C=C(c2ccccc2)C(=O)c2ccc([C@H]3Oc4ccccc4S(=O)(=O)N4CCC[C@@H]34)cc21`, the composite z-score is -0.31.

In turn, `C=C(COC)/C(=C/C[C@H](OC(C)=O)c1ccc(OCCO)cc1)c1cc(C(=O)OC)ccc1OC` displayed a composite z-score of -0.345.

In the case of `CC(C)[Si](C#C[Si](C(C)C)(C(C)C)C(C)C)(O[C@H](C)c1cn([C@H](CO)Cc2ccccc2)nn1)C(C)C`, the composite z-score was 0.0484. `CC1CC/C=C\[C@H]2OC34C=CCN(C(C)C)C(=O)[C@H]3N(CCCCCCO)C(=O)[C@@H]4C2C(=O)O1` (stereo partly specified) displayed a composite z-score of 0.0914.

Consider `CC1CC/C=C\[C@H]2OC34C=CCN(c5ccc(Cl)cc5)C(=O)[C@H]3N(CCCCCO)C(=O)[C@]4(C)C2C(=O)O1` (stereo partly specified), for which the composite z-score was determined as 0.102.

`COCCCNC(=O)[C@@]1(Sc2ccc(C)cc2)CC(=O)N(C2CCCCC2)[C@@H]1c1ccc(CO)cc1`: the composite z-score is -0.191. The compound `[N-]=[N+]=Nc1ccccc1[C@H]1OC(c2ccc(OCCCO)cc2)=N[C@@]1(Cc1ccccc1)C(=O)N1CCCCC1` came in with a composite z-score of 0.0197. `CC(C)OC(=O)C=C1C[C@@H](c2ccc(C(F)(F)F)cc2)O[C@@H](c2ccc(C(F)(F)F)cc2)O1` had a composite z-score of 0.371. The compound `[N-]=[N+]=Nc1ccccc1[C@@H]1OC(c2ccc(OCCCO)cc2)=N[C@]1(Cc1ccccc1)C(=O)NCC(O)CO` (stereo partly specified) returned a composite z-score of 0.366.

In the case of `[N-]=[N+]=Nc1ccccc1C[C@]1(C(N)=O)N=C(c2ccc(OCCCO)cc2)O[C@H]1c1ccccc1N=[N+]=[N-]`, the composite z-score is -0.248.

As for `C[C@@H]1NC(=O)[C@@]23C(=O)N[C@@H](Cc4ccccc4)C2[C@H](C)[C@@]2(C)O[C@H]2C3/C=C/C/C=C\CNC(=O)[C@@H]2CCCN2C1=O` (stereo partly specified), the composite z-score is -0.102. The result for `COCCCNC(=O)[C@]1(CCS(=O)(=O)c2ccccc2)N=C(c2ccc(OCCCO)cc2)O[C@@H]1c1ccccc1N=[N+]=[N-]` reads -0.199. In the case of `O=C1OCCC/C=C\[C@H]2OC34C=CCN(CCN5CCOCC5)C(=O)[C@H]3N(CCCCCCO)C(=O)[C@@H]4C12` (stereo partly specified), the composite z-score was found to be 0.122.
